Our source for the PBM binding z-score values is the supplement of paper PMC6555819.

Holding throughout (test): PBM binding z-score (relative to random genomic background probes); higher = stronger binding; sequences stand for … in GC…GCGATTGACAGCGTAGAATGAAGG
For experiment [1], the system named is RARb homodimer (NR concentration 270 nM). The method, boiled down: (§1)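 Regression normalization was applied to scanned fluorescence from custom Agilent 4×180K protein-binding microarrays. Before scanning, arrays were incubated 1 h with ligand-free nuclear receptor dimers, and binding was detected with antibodies against each partner (one per run). Binding z-scores use the random background probes as reference.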

Experiment [2] has as its system RARg:RXRa (NR concentration 270 nM, RXRa partner concentration 90 nM). Put shortly: as §1
The subject of experiment [3] is RARg homodimer (NR concentration 270 nM). Put shortly: as §1
The test system of experiment [4] is RXRa DBDmut IVT, anti-RXR (DBD mutation: RXRa K156A/R161A, NR concentration 90 nM). The method, boiled down: as §1
Experiment [5] deals with RXRa homodimer (NR concentration 180 nM). Put shortly:
as §1

The subject of experiment [6] is THRa:RXRa (NR concentration 90 nM, RXRa partner concentration 90 nM). Put shortly:
as §1

Experiment [7] has as its system THRa homodimer (NR concentration 90 nM). Put shortly:
as §1

The test system of experiment [8] is VDR homodimer (NR concentration 270 nM). Put shortly:
as §1

Consider AGAGCGAGGGCAATGAGTTGATAGCACGGGTGGC, for which the PBM binding z-score in experiment [1] came to 0.903; in experiment [2], 1.19; in experiment [3], 1.31; in experiment [4] it was 1.48; in experiment [5] it was 0.736; in experiment [6] it was 0.613. The PBM binding z-score in experiment [7] was -0.514; in experiment [8], 2.82.
As for TAGCCTAGGTCATTCAGCGGCCAGTATAGAAAGC, the PBM binding z-score in experiment [1] worked out at 2.81; in experiment [2], 5.65; in experiment [3] it was 4.44; in experiment [4] it was 1.85; in experiment [5], 3.07; in experiment [6] it was 2.74. In addition, the PBM binding z-score came out at 0.53 in experiment [7] and 1.04 in experiment [8].
Turning to CCTACTGGGCCATCAGGTCTTTGATATCAACGTT, the PBM binding z-score in experiment [1] was 0.24; in experiment [2], -0.0925; in experiment [3], -0.00289; in experiment [4], -0.126; in experiment [5], -0.274; in experiment [6], 0.487. In addition, the PBM binding z-score in experiment [7] is 0.437; in experiment [8] it was -0.123.
On to GATACAGGGTCAAGTCCAGAGTACGCGTATTGAT, for which the PBM binding z-score in experiment [1] is 3.68; in experiment [2] it was 5.8; in experiment [3], 5.41; in experiment [4], 3.08; in experiment [5] it was 6.06; in experiment [6], 3.68. In addition, the PBM binding z-score in experiment [7] was found to be 1.22; in experiment [8], 3.51.
For the sequence GTTAGTTGGTCAGTAAAAGGTCACACACCGGTCG, the PBM binding z-score was found to be 5.25 in experiment [1]; 5.67 in experiment [2]; 5.37 in experiment [3]; 1.14 in experiment [4]; 6.08 in experiment [5]; 3.68 in experiment [6]. Also, the PBM binding z-score in experiment [7] was determined as 2.18; in experiment [8] it was 2.3.
Take TCTATTAATTGAAGGGCAACCGACGAGTCCGTTT: the PBM binding z-score in experiment [1] stood at 1.05; in experiment [2], 0.656; in experiment [3], 0.454; in experiment [4], 1.24; in experiment [5], 0.717; in experiment [6], 0.258. Moreover, the PBM binding z-score in experiment [7] is 0.559; in experiment [8], 2.19.
With TTACCAAGGTGAAAGGTCTTTGATGCACGCCTTG, the PBM binding z-score in experiment [1] was 1.15; in experiment [2], 1.67; in experiment [3], 0.887; in experiment [4], -0.125; in experiment [5], 2.43; in experiment [6], 2.13. Further, the PBM binding z-score is 0.663 in experiment [7] and -0.219 in experiment [8].
